Data on 11 molecules can be found in publication PMC11062922 (Nature Chemical Biology, 2023).

Each structure is given as a SMILES string.

The first experiment has as its system NNT. Also on record: species or system human, MV4-11 + K-562 + COLO205 + SK-N-BE2 + OVCAR-8. As to conditions: read-out: apparent Kd; compound concentrations:100 nM and 1000 nM (sheet 'Samples'); n = 1.
Turning to `CS(=O)(=O)CCNCc1nc(-c2ccc3ncnc(Nc4ccc(F)c(Cl)c4)c3c2)cs1.Cl` [GW461104A], the potency estimated from few doses is 1740 nM.

`Fc1cccc(COc2ccc(Nc3ncnc4sc(-c5cccs5)cc34)cc2Cl)c1` [GW684626B]: the potency estimated from few doses is 1210 nM.

Take `CS(=O)(=O)CCNCc1nc(-c2ccc3ncnc(Nc4ccc(OCc5ccccc5)c(Cl)c4)c3c2)cs1.CS(=O)(=O)CCNCc1nc(-c2ccc3ncnc(Nc4ccc(OCc5ccccc5)c(Cl)c4)c3c2)cs1.Cl.Cl` [GW582764A]: the potency estimated from few doses was 2020 nM.

In another experiment the test system is NQO2. Also on record: species or system human, MV4-11 + K-562 + COLO205 + SK-N-BE2 + OVCAR-8. As to conditions: read-out: apparent Kd; compound concentrations: 100 nM and 1000 nM (sheet 'Samples'), CATDS: 1; n = 1.
Regarding `CCn1c(-c2nonc2N)nc2ccc(F)cc21` [GW785404X], the potency estimated from few doses is 339 nM.

As for `Cn1cnc2c(N)ncnc21` [SKF-97623], the potency estimated from few doses is 1300 nM.

Consider `COc1c(C(N)=O)cc(-c2ccc(Cl)cc2)cc1-c1ccc(S(N)(=O)=O)cc1` [GSK711701A], for which the potency estimated from few doses was 1490 nM.

As for `COc1cc(Nc2nccc(N3CCC(NC(=O)c4cc5ccccc5s4)C3)n2)cc(OC)c1OC` (stereo not drawn) [GSK1379760A], the potency estimated from few doses is 1030 nM.

Still in this experiment, the particulars now being: read-out: apparent Kd; compound concentrations:100 nM and 1000 nM (sheet 'Samples'); n = 1.
As for `CS(=O)(=O)CCNCc1nc(-c2ccc3ncnc(Nc4ccc(OCc5ccccc5)c(Cl)c4)c3c2)cs1.CS(=O)(=O)CCNCc1nc(-c2ccc3ncnc(Nc4ccc(OCc5ccccc5)c(Cl)c4)c3c2)cs1.Cl.Cl` [GW582764A], the potency estimated from few doses was 1880 nM.

As for `COc1cccc(-c2nc(-c3ccccc3)[nH]c2-c2ccncc2)c1` [SB-610250], the potency estimated from few doses was 131 nM.

Regarding `FC(F)(F)c1ccc(-c2cc(-c3c[nH]nc3-c3ccccn3)ccn2)cc1` [GW599550X], the potency estimated from few doses was 1070 nM.

For the molecule `Cc1ccc(-c2cc(-c3c[nH]nc3-c3ccccn3)ccn2)cc1` [GW684088X], the potency estimated from few doses was 741 nM.

Take `COc1cccc(-c2cc(-c3c[nH]nc3-c3ccccn3)ccn2)c1` [GW680338X]: the potency estimated from few doses was 424 nM.
